Source: the OligoGym collection

Each sequence was assayed against C20orf54 (assay: pooled miR-30 sensor sort-seq; sequence = guide strand). Details: shRNA.
Further: reference of the scale not given here.

Sequence	sensor-assay potency score (higher = more potent)
TCAGTGACATTGACGCAGGTAG	-0.422
TTATCTGCTTGTCTTGTAGAAG	-1.04
TATCGTTATCTGCTTGTCTTGT	0.0273
TTCCCTTCTAACACCCTTGGGC	0.125
TTACTCTCCAACTAGTGGGCTT	-0.23
TTGCAGAAGTCCGCGGACGAGA	-1.3
TTGACGTAACTGAGGCAGCCGC	-1.38
TATCTCAGTGACATTGACGCAG	0.229

Each sequence was assayed against C21orf70 in the same assay as above. Details: shRNA.

Sequence	sensor-assay potency score (higher = more potent)
ATTTTCTGCAACCATTGCTCAC	-1.16
TTCTGCACCAAGGCGCTGGGGT	-0.84
TTTATTGAGCCCCACAACCGAC	-1.2
TTGGTGTTGATGAACGCCCAGT	-0.833
TTGCTCACGCCTCAGCTTCATT	-1.27
TTTTATGGCTTCGATTTTCTGC	-0.59
TCCAGCTTCTGCACCAAGGCGC	-0.982
TTCTTGGGCAAAACGGTCTTGG	-0.889
TTTTCTGCAACCATTGCTCACG	-0.501
TTCGATTTTCTGCAACCATTGC	-1.09
TTGAGCCCCACAACCGACCAGA	-0.652
TCTTCCAGCTGCATCTGCCGGG	-0.496

These sequences were tested against C2orf55 in the same assay as above. Details: shRNA.

Sequence	sensor-assay potency score (higher = more potent)
ATTATTTTTGGAAACAGTCTAT	-0.496
TTATCCTCTTTGTTTTGCCTGG	-0.575
TTTCTTTCTGGCAAGTTCCATC	-0.776
TTTGTTTGCCACAATACACTGG	-0.196
TTGAATTTAGATTTTTTCTTTC	-0.493
TTTGCCACAATACACTGGCAGT	-1.43
TTTTTGGAAACAGTCTATGAAT	-1.5
TTAGATTTTTTCTTTCCTGTGC	0.654
TTATTTTTGGAAACAGTCTATG	-0.924
TTGTTTGCCACAATACACTGGC	0.782
TTTCTGGCAAGTTCCATCCAGG	-0.596
TTGATGATAAAATCAATCTTTA	-0.855

These sequences were tested against C2orf57 in the same assay as above. Details: shRNA.

Sequence	sensor-assay potency score (higher = more potent)
TTGTCTTTGTCTCCAGATGTTG	-1.39
TAAAGCTTCAGCTTCAGGGTGT	0.632
TCTCTCAGGAACACTCGCCATT	-1.27
ATTTGTGACATCTTGTCTTTAC	-1.19
TGACATCTTGTCTTTACCCAGG	-0.635
TTGTCCTTGCGTCTTGAACCTG	-1.12
TAGACCTGCTGTCATCCACGTT	-1.17
AAAACCACTAGACTCTGACTTG	-0.273
